Measured values reported in the supplement of paper PMC10849652.
The full data set covers some 8,800 targets. This sample favours those with a hit. About 0.5% of all pairs of compound and target were hits. Unmarked numbers belong to inactive results.

UniProt P17480, sequence (P17480 whole entry, looked up): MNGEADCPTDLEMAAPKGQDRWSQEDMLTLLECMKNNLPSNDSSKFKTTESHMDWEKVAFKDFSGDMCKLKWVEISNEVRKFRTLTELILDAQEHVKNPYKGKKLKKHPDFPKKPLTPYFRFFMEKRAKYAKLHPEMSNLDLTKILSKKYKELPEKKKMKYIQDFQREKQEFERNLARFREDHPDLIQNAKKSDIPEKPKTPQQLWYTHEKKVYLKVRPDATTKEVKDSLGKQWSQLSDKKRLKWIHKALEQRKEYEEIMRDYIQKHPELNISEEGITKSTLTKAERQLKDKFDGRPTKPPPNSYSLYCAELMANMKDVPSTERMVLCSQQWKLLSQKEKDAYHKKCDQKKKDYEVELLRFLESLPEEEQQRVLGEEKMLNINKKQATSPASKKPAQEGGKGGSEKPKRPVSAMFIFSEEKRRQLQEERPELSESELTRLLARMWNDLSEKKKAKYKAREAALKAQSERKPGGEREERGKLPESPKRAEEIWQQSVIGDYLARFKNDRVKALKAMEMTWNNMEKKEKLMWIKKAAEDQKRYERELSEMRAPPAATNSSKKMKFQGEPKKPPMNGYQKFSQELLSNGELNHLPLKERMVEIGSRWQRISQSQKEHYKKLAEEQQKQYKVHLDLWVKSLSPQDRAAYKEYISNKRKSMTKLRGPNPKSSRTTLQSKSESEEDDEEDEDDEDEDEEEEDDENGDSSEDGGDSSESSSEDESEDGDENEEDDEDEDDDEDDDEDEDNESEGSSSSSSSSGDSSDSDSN
UniProt Q12815, sequence (Q12815 whole entry, looked up): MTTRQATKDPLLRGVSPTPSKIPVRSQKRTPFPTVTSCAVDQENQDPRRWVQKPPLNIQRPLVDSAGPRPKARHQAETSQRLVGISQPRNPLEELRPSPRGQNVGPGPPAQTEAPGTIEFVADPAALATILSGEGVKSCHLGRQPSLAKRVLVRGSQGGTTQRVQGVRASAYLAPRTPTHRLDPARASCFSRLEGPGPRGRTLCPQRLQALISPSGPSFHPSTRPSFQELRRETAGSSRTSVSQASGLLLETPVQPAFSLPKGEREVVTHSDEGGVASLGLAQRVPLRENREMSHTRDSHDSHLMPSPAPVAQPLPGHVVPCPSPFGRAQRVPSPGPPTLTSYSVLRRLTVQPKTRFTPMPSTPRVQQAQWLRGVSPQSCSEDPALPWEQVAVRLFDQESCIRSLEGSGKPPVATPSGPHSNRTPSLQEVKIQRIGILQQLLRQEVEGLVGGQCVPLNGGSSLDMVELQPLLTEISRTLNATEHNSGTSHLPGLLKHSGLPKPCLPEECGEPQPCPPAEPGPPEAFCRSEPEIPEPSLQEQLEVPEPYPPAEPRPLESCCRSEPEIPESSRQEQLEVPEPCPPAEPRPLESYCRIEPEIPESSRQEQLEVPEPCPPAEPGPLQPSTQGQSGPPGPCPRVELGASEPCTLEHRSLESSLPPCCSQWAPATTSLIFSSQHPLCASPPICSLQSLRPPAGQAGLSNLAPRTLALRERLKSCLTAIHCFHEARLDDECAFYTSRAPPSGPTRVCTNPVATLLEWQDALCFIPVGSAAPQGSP
UniProt P67936, sequence (P67936 whole entry, looked up): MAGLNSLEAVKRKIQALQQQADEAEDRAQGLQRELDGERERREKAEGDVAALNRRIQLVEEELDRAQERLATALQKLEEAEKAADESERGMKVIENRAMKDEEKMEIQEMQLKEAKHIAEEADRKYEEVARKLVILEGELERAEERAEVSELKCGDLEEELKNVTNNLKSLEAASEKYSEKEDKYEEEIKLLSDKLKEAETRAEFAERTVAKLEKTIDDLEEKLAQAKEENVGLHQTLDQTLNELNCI
UniProt Q9P0S9, sequence (Q9P0S9 whole entry, looked up): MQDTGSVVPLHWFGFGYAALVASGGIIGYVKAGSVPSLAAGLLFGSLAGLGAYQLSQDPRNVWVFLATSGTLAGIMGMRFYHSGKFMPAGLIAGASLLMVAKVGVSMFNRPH
UniProt Q96CW5, sequence (Q96CW5 whole entry, looked up): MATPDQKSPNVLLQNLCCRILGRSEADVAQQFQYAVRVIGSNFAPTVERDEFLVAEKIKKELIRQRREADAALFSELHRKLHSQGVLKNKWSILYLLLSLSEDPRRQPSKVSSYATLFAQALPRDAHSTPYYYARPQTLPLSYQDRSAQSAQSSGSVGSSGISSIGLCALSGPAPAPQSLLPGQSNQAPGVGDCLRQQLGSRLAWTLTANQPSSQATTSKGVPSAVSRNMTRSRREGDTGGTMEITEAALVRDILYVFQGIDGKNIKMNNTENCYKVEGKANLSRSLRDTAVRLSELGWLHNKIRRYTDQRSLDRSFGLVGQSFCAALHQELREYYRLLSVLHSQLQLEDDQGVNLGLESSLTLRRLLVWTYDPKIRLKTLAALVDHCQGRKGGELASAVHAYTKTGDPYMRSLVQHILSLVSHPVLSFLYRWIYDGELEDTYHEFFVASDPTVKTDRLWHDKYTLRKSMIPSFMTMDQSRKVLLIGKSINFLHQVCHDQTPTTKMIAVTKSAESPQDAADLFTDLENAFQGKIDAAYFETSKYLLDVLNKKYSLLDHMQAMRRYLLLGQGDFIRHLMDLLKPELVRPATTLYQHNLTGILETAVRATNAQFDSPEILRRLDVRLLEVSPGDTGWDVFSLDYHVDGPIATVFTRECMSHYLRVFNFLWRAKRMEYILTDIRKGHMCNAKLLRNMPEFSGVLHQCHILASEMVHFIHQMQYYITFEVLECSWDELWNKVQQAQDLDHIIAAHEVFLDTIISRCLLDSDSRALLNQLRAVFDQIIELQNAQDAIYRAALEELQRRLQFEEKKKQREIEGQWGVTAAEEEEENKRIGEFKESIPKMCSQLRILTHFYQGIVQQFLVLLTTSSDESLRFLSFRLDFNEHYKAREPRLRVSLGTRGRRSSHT
UniProt Q5TAX3, sequence (Q5TAX3 whole entry, looked up): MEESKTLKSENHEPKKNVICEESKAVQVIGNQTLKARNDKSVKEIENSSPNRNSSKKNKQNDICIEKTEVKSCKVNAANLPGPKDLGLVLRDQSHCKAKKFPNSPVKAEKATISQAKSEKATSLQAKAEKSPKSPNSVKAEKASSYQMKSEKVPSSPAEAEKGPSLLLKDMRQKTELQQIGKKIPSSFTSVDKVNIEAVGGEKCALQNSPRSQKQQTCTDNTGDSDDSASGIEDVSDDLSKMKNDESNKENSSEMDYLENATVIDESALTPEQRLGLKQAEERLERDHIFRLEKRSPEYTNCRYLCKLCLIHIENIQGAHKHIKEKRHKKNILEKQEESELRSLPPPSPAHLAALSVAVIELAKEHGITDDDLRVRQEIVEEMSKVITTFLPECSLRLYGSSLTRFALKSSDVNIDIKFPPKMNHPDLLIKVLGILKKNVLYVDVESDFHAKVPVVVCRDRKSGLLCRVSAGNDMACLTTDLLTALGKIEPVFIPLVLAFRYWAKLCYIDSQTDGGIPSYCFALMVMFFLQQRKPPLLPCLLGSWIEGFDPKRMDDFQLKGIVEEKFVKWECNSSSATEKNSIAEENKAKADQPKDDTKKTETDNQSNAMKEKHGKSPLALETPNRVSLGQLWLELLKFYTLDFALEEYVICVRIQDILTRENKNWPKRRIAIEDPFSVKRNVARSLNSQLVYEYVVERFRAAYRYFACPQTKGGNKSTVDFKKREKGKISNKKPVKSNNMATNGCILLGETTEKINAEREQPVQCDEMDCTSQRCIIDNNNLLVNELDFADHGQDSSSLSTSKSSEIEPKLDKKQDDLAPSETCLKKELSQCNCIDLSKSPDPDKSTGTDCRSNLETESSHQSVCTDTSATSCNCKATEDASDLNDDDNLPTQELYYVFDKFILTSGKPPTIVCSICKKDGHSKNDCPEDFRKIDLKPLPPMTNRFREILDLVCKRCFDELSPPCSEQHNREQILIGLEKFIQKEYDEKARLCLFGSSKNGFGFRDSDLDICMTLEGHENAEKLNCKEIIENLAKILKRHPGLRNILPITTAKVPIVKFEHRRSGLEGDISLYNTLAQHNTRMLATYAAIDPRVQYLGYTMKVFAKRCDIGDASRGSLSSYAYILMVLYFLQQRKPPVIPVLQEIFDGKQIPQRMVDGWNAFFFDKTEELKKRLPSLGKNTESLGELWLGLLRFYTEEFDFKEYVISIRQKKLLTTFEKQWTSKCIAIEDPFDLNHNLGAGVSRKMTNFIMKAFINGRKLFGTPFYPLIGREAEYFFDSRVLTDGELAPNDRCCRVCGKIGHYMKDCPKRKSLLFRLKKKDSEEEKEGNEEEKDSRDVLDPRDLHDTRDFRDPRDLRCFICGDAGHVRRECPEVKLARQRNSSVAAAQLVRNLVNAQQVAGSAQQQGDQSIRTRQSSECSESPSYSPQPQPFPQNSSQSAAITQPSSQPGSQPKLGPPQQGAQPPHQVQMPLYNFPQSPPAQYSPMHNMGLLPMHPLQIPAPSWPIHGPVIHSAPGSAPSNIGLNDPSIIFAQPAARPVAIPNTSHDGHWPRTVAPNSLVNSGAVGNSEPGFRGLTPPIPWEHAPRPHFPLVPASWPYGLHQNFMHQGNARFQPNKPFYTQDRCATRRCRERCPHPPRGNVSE
UniProt P09493, sequence (P09493 whole entry, looked up): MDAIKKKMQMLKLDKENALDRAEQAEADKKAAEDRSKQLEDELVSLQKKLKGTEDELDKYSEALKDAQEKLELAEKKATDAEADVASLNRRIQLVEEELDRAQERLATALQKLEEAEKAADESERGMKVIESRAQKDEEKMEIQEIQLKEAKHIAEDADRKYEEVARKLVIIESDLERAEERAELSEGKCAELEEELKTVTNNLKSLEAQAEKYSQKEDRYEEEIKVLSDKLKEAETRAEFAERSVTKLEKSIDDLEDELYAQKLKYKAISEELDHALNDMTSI
UniProt O43399, sequence (O43399 whole entry, looked up): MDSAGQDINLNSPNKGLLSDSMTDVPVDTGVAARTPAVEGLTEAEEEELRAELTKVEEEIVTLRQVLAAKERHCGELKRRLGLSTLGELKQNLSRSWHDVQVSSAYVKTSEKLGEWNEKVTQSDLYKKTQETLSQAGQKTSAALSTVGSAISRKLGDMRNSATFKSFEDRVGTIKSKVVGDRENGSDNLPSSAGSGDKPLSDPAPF

These targets were tested with C1=CC=C(C=C1)[C@H](COC2=CC3=C(C=C2)NC(=O)N3)NC(=O)C4=CC=CN(C4=O)CC5=CC(=C(C=C5)F)F (assay: log2 fold change, soluble protein after heating vs DMSO (PISA); higher = thermal stabilisation; K562 lysate, 10 uM; active = over 0.2 and 3.5 SD of the protein, either way, in both replicates (recomputed)).
Method in brief: (§1)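 K562 pellets were dounce-homogenised in PBS pH 7.4 containing 1 mM MgCl2, and the crude extract, at 1 mg/mL protein, was exposed to 10 μM compound for 30 min. Aliquots were heated for 3 min across 48°C-58°C, pooled, brought to 0.5% NP-40 at 4°C and spun at 21,000xg for 90 min, with the supernatant taken as soluble protein. TMTpro 16plex LC-MS/MS with equalised channel sums quantified that protein. Values are log-two fold changes in thermal stability relative to solvent controls, taken from duplicates.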
Target TNPO3 (UniProt Q9Y5L0) has a log2 fold change of -0.024. In the case of TXNIP (UniProt Q9H3M7), the log2 fold change is reported as 0.056. TPD52L2 isoform 7 (UniProt O43399) was tested, and the log2 fold change was 0.046. In the case of TMPO isoform 2 (UniProt P42167), the log2 fold change is reported as 0.11. In the case of TOX4 (UniProt O94842), the log2 fold change is reported as -0.011. Target UFM1 (UniProt P61960) has a log2 fold change of 0.015. In the case of UBE4A isoform 2 (UniProt Q14139), the log2 fold change is reported as -0.016. For UBTF (UniProt P17480), the log2 fold change was -0.031. With UFSP2 (UniProt Q9NUQ7) the log2 fold change was 0.059. TIMELESS (UniProt Q9UNS1) was tested, and the log2 fold change was -0.013. TPM1 isoform 4 (UniProt P09493) gave a log2 fold change of -0.008. Work on TPM3 (UniProt P06753) yielded a log2 fold change of -0.018. UBR5 (UniProt O95071) was tested, and the log2 fold change was -0.011. For TSFM (UniProt P43897), the log2 fold change was 0.006. Work on TEX30 (UniProt Q5JUR7) yielded a log2 fold change of -0.074. TLK2 isoform 2 (UniProt Q86UE8) was tested, and the log2 fold change was 0.014. Work on TTC4 (UniProt O95801) yielded a log2 fold change of -0.018. TBCE (UniProt Q15813) gave a log2 fold change of 0.008. UBAP2L isoform 1 (UniProt Q14157) was tested, and the log2 fold change was -0.101. Work on TBC1D2B (UniProt Q9UPU7) yielded a log2 fold change of -0.024. Target TUBB2A (UniProt Q13885) has a log2 fold change of 0.017. With TUBGCP3 (UniProt Q96CW5) the log2 fold change was -0.007. With UBXN2B (UniProt Q14CS0) the log2 fold change was 0.028. With TTMP isoform 3 (UniProt Q5BVD1) the log2 fold change was -0.051. With UBL4A (UniProt P11441) the log2 fold change was -0.029. Work on TTC37 (UniProt Q6PGP7) yielded a log2 fold change of -0.08. With TMEM164 (UniProt Q5U3C3) the log2 fold change was -0.13. TPM4 isoform 2 (UniProt P67936) gave a log2 fold change of -0.059. For TROAP (UniProt Q12815), the log2 fold change was -0.008. UBE2H (UniProt P62256) gave a log2 fold change of 0.024. Work on UBA1 (UniProt P22314) yielded a log2 fold change of -0.018. UBXN10 (UniProt Q96LJ8) gave a log2 fold change of -0.032. TXNRD2 (UniProt Q9NNW7) was tested, and the log2 fold change was 0.023. UBXN6 (UniProt Q9BZV1) showed a log2 fold change of -0.03. For TMEM14C (UniProt Q9P0S9), the log2 fold change was -0.131. TBRG4 (UniProt Q969Z0) was tested, and the log2 fold change was -0.071. Target TGFBRAP1 (UniProt Q8WUH2) has a log2 fold change of -0.035. Work on TLE3 isoform 4 (UniProt Q04726) yielded a log2 fold change of 0.01. For TUT4 (UniProt Q5TAX3), the log2 fold change was -0.032.

Each target was assayed with CC1=C(SC2=C1C(=N[C@H](C3=NN=C(N32)C)CC(=O)N)C4=CC=C(C=C4)Cl)C in the same assay as above.
Method in brief: as §1
For TNPO3 (UniProt Q9Y5L0), the log2 fold change was 0.07. With TXNIP (UniProt Q9H3M7) the log2 fold change was 0.005. TPD52L2 isoform 7 (UniProt O43399) was tested, and the log2 fold change was -0.036. Target TMPO isoform 2 (UniProt P42167) has a log2 fold change of 0.088. TOX4 (UniProt O94842) was tested, and the log2 fold change was 0.001. Target UFM1 (UniProt P61960) has a log2 fold change of -0.085. UBE4A isoform 2 (UniProt Q14139) gave a log2 fold change of -0.041. UBTF (UniProt P17480) was tested, and the log2 fold change was 0.028. UFSP2 (UniProt Q9NUQ7) gave a log2 fold change of 0. TIMELESS (UniProt Q9UNS1) was tested, and the log2 fold change was 0.011. TPM1 isoform 4 (UniProt P09493) was tested, and the log2 fold change was -0.012. With TPM3 (UniProt P06753) the log2 fold change was 0.008. UBR5 (UniProt O95071) showed a log2 fold change of 0.012. In the case of TSFM (UniProt P43897), the log2 fold change is reported as 0.007. TEX30 (UniProt Q5JUR7) gave a log2 fold change of 0.066. TLK2 isoform 2 (UniProt Q86UE8) gave a log2 fold change of -0.027. With TTC4 (UniProt O95801) the log2 fold change was -0.003. Target TBCE (UniProt Q15813) has a log2 fold change of -0.027. UBAP2L isoform 1 (UniProt Q14157) showed a log2 fold change of -0.087. TBC1D2B (UniProt Q9UPU7) gave a log2 fold change of 0.139. Target TUBB2A (UniProt Q13885) has a log2 fold change of 0.01. TUBGCP3 (UniProt Q96CW5) gave a log2 fold change of -0.004. In the case of UBXN2B (UniProt Q14CS0), the log2 fold change is reported as -0.03. With TTMP isoform 3 (UniProt Q5BVD1) the log2 fold change was 0.091. With UBL4A (UniProt P11441) the log2 fold change was -0.003. Target TTC37 (UniProt Q6PGP7) has a log2 fold change of 0.044. With TMEM164 (UniProt Q5U3C3) the log2 fold change was -0.155. TPM4 isoform 2 (UniProt P67936) gave a log2 fold change of -0.012. With TROAP (UniProt Q12815) the log2 fold change was 0.12. UBE2H (UniProt P62256) showed a log2 fold change of 0.02. UBA1 (UniProt P22314) gave a log2 fold change of 0.043. UBXN10 (UniProt Q96LJ8) was tested, and the log2 fold change was 0.048. In the case of TXNRD2 (UniProt Q9NNW7), the log2 fold change is reported as -0.015. Target UBXN6 (UniProt Q9BZV1) has a log2 fold change of 0.027. For TMEM14C (UniProt Q9P0S9), the log2 fold change was -0.031. Work on TBRG4 (UniProt Q969Z0) yielded a log2 fold change of 0.024. TGFBRAP1 (UniProt Q8WUH2) showed a log2 fold change of 0.024. TLE3 isoform 4 (UniProt Q04726) showed a log2 fold change of -0.033. TUT4 (UniProt Q5TAX3) showed a log2 fold change of -0.024.
